The results in this text go back to PubChem BioAssay (Tox21).

Experiment [1] can be described thus: Nuclear factor erythroid 2-related factor 2/antioxidant responsive element (Nrf2/ARE) small molecule agonists: qHTS cell viability counter screen in human keratinocytes (AID 1919968; active = well fitted curve in the direction sought with a large enough effect in the repeat runs; an effect the other way counts as inactive or inconclusive; also: nearly all actives have a fitted effect of over 55% in size; also: potency is read from the fitted curve at half-maximal effect). Summed up: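 Cells of the KeratinoSens line were plated at 1,500 per well and left for 5 h before compound transfer from DMSO stocks. After a 23 h incubation (37 C, 5% CO2), CellTiter-Fluor was added. Signal was taken as fluorescence intensity 1 h later.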
A general note: In qHTS, concentration-response curves come from the screen itself.

For experiment [2], the target named is Gonadotropin-releasing hormone receptor (Homo sapiens) (UniProt P30968). The experiment can be described thus: Human gonadotropin-releasing hormone receptor (GnRHR) small molecule agonists, calcium flux assay in GnRHR-HEK293 cells (AID 1920063). Also: nearly all actives have a fitted effect of over 35% in size. Also: potency is read from the fitted curve at half-maximal effect. Summed up:
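Compounds dissolved in DMSO are pin-transferred onto dye-loaded GnRHR-HEK293 cells, which were seeded 18 h before at 37 C/5% CO2. Calcium signal is read as fluorescence intensity at 1 s intervals for 3 min.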

Experiment [3] has as its target KiSS-1 receptor (Homo sapiens) (UniProt Q969F8). The experiment can be described thus: Human kisspeptin (KISS1R) small molecule agonists, calcium flux assay in KISS1R-HEK293 cells (AID 1920064; active = well fitted curve in the direction sought with a large enough effect in the repeat runs; an effect the other way counts as inactive or inconclusive; also: potency is read from the fitted curve at half-maximal effect). Summed up:
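Cell line: HEK293, stable human KISS1R. Dye loading 1 h at 37 C after 18 h culture. Read: kinetic fluorescence, 480/540 nm, 3 min at 1 s intervals.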

A short description of experiment [4]: G protein-coupled receptor (GPCR) small molecule agonists, calcium flux assay: HEK293 wild type cell line counter screen (AID 1920065). Also: potency is read from the fitted curve at half-maximal effect. In outline:
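Tox21 10K compounds, 15 concentrations each in triplicate, pin-transferred in DMSO onto dye-loaded cells; kinetic read at 480/540 nm for 3 min, 1 s intervals.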
In general terms: A change in cytosolic calcium serves as a functional read-out for many receptors and channels.

Experiment [5] in a line: p53 small molecule agonists, cell-based qHTS assay with human liver microsomes (AID 1963577). In outline:
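p53RE-bla reporter cells were pre-incubated 5 h at 37 C, then treated with compounds plus human liver microsomes (0.5 mg/mL final) and NADPH (0.5 mg/mL final) for 16 h at 37 C. Beta-lactamase activity was read by LiveBLAzer fluorescence after 2 h at room temperature.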

Experiment [6] can be described thus: p53 small molecule agonists, cell-based qHTS assay with rat liver microsomes (AID 1963578). Summed up: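 p53RE-bla cells were exposed to compounds together with rat liver microsomes (0.5 mg/mL final) and NADPH (0.5 mg/mL final) for 16 h at 37 C, then read by LiveBLAzer beta-lactamase fluorescence after 2 h at room temperature.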
A short description of experiment [7]: p53 small molecule agonists, cell-based qHTS assay with human liver microsomes: qHTS cell viability counter screen (AID 1963579). Also: nearly all actives have a fitted effect of over 45% in size. Also: potency is read from the fitted curve at half-maximal effect. Summed up:
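p53RE-bla cells (4,000/well) were pre-incubated 5 h at 37 C, then given compounds in DMSO plus human liver microsomes (0.5 mg/mL final) and NADPH (0.5 mg/mL final) for 16 h at 37 C. Viability was read by CellTiter-Glo luminescence.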

Experiment [8] in a line: p53 small molecule agonists, cell-based qHTS assay with rat liver microsomes: qHTS cell viability counter screen (AID 1963580). Also: nearly all actives have a fitted effect of over 45% in size. Also: potency is read from the fitted curve at half-maximal effect. Summed up:
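Luminescent ATP readout (CellTiter-Glo, 30 min at room temperature) reports viability of p53RE-bla HCT-116 cells after 16 h at 37 C with test compounds under metabolic activation by rat liver microsomes and NADPH at 0.5 mg/mL final each.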

Experiment [9] can be described thus: p53 small molecule agonists, cell-based qHTS assay: qHTS cell viability counter screen (AID 1963581). Also: nearly all actives have a fitted effect of over 45% in size. Also: potency is read from the fitted curve at half-maximal effect. Summed up: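 ATP content measured by luminescence in HCT-116 p53RE-bla cells treated 16 h at 37 C, same wells as the reporter screen.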
Experiment [10] is described as follows: p53 small molecule agonists, cell-based qHTS assay (AID 1963582; active = well fitted activation curve with a large enough effect in the signal ratio in the repeat runs, not every such curve was filed as active; the % refers to the signal ratio). In outline: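 16 h compound exposure (37 C) of p53 response element–bla cells, preceded by 5 h recovery at 37 C/5% CO2; read-out via LiveBLAzer B/G FRET substrate, 2 h RT, fluorescence intensity.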
In experiment [11] the target is 5-hydroxytryptamine receptor 2A (Homo sapiens) (UniProt P28223). Nature of the experiment: 5-hydroxytryptamine receptor 2A (HTR2A) small molecule antagonists, cell-based qHTS assay (AID 1963586). Also: nearly all actives have a fitted effect of over 45% in size. Summed up: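 CHO cells stably expressing human HTR2A were plated for 18 h at 37 C, then loaded with calcium dye for 1 h. Compounds were preincubated 5 min at room temperature before DOI (4 nM solution) was added. Kinetic fluorescence was read for 3 min.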
Chain of 5-hydroxytryptamine receptor 2A (Homo sapiens) (P28223 whole entry, looked up): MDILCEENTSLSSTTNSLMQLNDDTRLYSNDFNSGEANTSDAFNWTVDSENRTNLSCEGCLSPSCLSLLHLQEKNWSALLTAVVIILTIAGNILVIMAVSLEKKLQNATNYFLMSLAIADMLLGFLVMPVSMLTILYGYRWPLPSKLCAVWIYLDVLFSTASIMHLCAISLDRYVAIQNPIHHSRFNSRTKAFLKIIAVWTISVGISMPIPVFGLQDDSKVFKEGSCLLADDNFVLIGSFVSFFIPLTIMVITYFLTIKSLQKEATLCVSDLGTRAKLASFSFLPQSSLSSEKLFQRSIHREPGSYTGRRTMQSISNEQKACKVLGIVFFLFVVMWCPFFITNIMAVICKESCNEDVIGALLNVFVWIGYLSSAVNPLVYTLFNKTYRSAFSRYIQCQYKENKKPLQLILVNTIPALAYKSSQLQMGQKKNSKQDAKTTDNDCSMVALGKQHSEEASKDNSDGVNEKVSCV

Experiment [12] shares this target. The experiment can be described thus: 5-hydroxytryptamine receptor 2A (HTR2A) small molecule agonists, cell-based qHTS assay (AID 1963587). Also: nearly all actives have a fitted effect of over 30% in size. Also: potency is read from the fitted curve at half-maximal effect. Summed up:
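HTR2A-CHO cells, plated 18 h at 37 C/5% CO2, dye-loaded 1 h at 37 C; compounds in DMSO added by pin tool (agonist mode). Intracellular calcium flux read as kinetic fluorescence on FDSS over 2 min at 1 s intervals.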

Experiment [13] has as its target Muscarinic acetylcholine receptor M1 (Homo sapiens) (UniProt P11229). Nature of the experiment: Cholinergic receptor muscarinic 1 (CHRM1) small molecule antagonists, cell-based qHTS assay (AID 1963588). Also: nearly all actives have a fitted effect of over 40% in size. Summed up: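 Compounds were tested at 15 concentrations in three independent runs. Dye-loaded CHRM1-CHO cells were exposed 5 min at room temperature before stimulation by acetylcholine added at 50nM. Intracellular calcium was read kinetically on FDSS for 3 min.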

The target is the same in experiment [14]. Nature of the experiment: Cholinergic receptor muscarinic 1 (CHRM1) small molecule agonists, cell-based qHTS assay (AID 1963589). Also: nearly all actives have a fitted effect of over 35% in size. In outline:
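Homogeneous fluorescence calcium flux, agonist mode. Human M1-expressing CHO cells; compound dosed at 15 concentrations, three independent runs; signal sampled every 1 sec.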

Experiment [15] is described as follows: cAMP Responsive Elements (CRE) small molecule agonists, cell-based qHTS assay (AID 1963590). In outline: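 HEK 293T cells stably bearing CRE-bla were plated at 2,000 cells per well and rested 18 h. Compounds, positive controls or DMSO were added for 3 h at 37 C. LiveBLAzer B/G substrate was then loaded for 2 h at room temperature.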
A short description of experiment [16]: cAMP Responsive Elements (CRE) small molecule antagonists, cell-based qHTS assay (AID 1963591; active = well fitted inhibition curve with a large enough effect in the signal ratio in the repeat runs, not every such curve was filed as active; the % refers to the signal ratio). In outline: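 First, CRE-bla HEK293T cells settled 18 h at 37 C. Next, compound and 0.25 uM final NKH477 were applied for 3 h. Last, LiveBLAzer B/G substrate was loaded for 2 h at room temperature.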
For experiment [17], the target named is D(2) dopamine receptor (Homo sapiens) (UniProt P14416). The experiment can be described thus: Dopamine D2 receptor (DRD2) small molecule agonists, cell-based qHTS assay (AID 1963594). Also: nearly all actives have a fitted effect of over 35% in size. In outline: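 HEK293 cells stably expressing DRD2 were cultured 24 h at 37 C, then given Ro20-1724 (0.1 mM final) and compounds for 10 min at room temperature. NKH477 (200nM) was then added for 30 min. cAMP was read by HTRF.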
Chain of D(2) dopamine receptor (Homo sapiens) (P14416 whole entry, looked up): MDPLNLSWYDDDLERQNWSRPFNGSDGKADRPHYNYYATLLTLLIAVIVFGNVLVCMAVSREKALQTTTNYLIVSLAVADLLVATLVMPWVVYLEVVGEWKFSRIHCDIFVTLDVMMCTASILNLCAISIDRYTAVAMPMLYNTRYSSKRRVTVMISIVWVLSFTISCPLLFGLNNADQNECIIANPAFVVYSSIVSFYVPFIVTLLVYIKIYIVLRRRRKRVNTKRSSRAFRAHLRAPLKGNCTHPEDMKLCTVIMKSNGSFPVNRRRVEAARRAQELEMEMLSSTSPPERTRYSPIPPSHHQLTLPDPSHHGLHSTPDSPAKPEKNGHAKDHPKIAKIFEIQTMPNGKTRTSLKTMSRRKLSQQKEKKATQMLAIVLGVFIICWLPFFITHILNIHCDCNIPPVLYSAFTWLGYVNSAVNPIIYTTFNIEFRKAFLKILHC

Experiment [18] has the same target. The experiment can be described thus: Dopamine D2 receptor (DRD2) small molecule antagonists, cell-based qHTS assay (AID 1963595; active = well fitted inhibition curve with a large enough effect in the signal ratio in the repeat runs, with a control signal flat; the % refers to the signal ratio; also: potency is read from the fitted curve at half-maximal effect). In outline: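 DRD2-HEK293; 0.1 mM Ro20-1724; cpd 10 min RT; NKH477 200 nM + quinpirole 12 nM, 30 min RT; HTRF cAMP (cAMP-d2/anti-cAMP cryptate), 665/620 nm ratio after 1 h.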
Experiment [19] deals with Beta-2 adrenergic receptor (Homo sapiens) (UniProt P07550). The experiment can be described thus: Adrenergic beta2 receptor (ADRB2) small molecule antagonists, cell-based qHTS assay (AID 1963592). Also: series mostly up to about 92 µM; nearly all actives have a fitted effect of over 50% in size. In outline: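 Assay format: CHO-ADRB2 cells, 18-20hr seeding at 37C/5% CO2, then compound plus 1nM isoproterenol agonist mix for 0.5hr RT. Homogeneous time-resolved fluorescence cAMP detection after 1hr, expressed as 665/615 nm ratio.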
Chain of Beta-2 adrenergic receptor (Homo sapiens) (P07550 whole entry, looked up): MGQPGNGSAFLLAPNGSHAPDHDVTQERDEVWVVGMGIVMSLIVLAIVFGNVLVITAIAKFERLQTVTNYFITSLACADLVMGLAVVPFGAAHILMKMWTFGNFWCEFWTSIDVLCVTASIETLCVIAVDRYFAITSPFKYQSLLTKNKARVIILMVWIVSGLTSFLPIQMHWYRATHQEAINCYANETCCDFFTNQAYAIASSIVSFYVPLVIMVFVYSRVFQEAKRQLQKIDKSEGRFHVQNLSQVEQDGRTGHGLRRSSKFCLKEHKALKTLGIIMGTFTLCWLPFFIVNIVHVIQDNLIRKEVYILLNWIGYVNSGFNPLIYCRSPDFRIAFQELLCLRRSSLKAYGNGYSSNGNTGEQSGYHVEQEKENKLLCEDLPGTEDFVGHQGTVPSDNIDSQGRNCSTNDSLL

Values without a mark were called inactive. Results filed as inconclusive are left out. Active and inactive are the calls of the source. Unless noted, calls follow the shape of the full dose curve.

Chain of Gonadotropin-releasing hormone receptor (Homo sapiens) (P30968 whole entry, looked up): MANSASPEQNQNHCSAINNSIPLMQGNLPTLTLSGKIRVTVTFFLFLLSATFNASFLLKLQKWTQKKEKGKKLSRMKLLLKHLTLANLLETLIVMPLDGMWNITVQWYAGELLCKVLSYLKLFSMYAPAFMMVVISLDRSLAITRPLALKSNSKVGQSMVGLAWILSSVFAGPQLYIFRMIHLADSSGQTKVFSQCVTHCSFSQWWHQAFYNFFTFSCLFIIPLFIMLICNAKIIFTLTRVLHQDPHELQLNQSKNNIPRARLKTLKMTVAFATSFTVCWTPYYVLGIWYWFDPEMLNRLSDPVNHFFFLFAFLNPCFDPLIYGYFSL
Chain of Muscarinic acetylcholine receptor M1 (Homo sapiens) (P11229 whole entry, looked up): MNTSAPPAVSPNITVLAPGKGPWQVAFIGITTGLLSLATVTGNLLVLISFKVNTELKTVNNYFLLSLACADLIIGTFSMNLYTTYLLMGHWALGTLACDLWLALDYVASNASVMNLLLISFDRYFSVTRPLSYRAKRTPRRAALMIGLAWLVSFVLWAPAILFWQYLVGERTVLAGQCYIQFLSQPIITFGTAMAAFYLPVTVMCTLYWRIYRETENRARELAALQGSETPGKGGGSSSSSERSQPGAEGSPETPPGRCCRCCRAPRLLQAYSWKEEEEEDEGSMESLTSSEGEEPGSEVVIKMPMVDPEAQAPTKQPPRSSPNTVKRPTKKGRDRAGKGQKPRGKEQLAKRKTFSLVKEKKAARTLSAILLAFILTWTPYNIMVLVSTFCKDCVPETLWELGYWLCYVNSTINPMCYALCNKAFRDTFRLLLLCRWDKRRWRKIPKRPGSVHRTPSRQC
Chain of KiSS-1 receptor (Homo sapiens) (Q969F8 whole entry, looked up): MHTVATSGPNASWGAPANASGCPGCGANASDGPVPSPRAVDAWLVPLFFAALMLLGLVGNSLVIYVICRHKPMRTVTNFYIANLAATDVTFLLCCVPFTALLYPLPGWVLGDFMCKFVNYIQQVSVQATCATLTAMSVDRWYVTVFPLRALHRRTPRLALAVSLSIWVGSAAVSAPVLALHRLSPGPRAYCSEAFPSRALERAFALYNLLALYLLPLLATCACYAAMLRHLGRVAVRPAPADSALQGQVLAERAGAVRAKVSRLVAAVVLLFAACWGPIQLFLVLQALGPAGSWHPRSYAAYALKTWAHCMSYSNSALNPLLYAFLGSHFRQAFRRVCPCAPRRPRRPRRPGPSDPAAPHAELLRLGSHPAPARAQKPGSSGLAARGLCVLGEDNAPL

For `CCCCCC[N+](=O)[O-]`, the Potency result in experiment [1], in experiment [2], in experiment [3], in experiment [4], in experiment [5] and in [6] was “inactive” throughout. The Potency result in experiment [7], in experiment [8], in experiment [9], in experiment [10], in [11] and in experiment [12] was “inactive” throughout. In addition, the Potency result in [13], in experiment [14], in [15], in experiment [16], in experiment [17] and in [18] was “inactive” in each case.

`CC(C)(CCl)C(=O)Cl`: the Potency entry in experiment [1], in [2], in experiment [3], in [4], in [5] and in experiment [6] was “inactive” each time. Also, the Potency result in experiment [8], in experiment [9], in experiment [10], in experiment [11], in [12] and in experiment [13] was “inactive” in each case. The Potency result in [14], in experiment [15], in [16], in [19] and in experiment [18] was “inactive” throughout. Moreover, the Potency in [7] is 18.2 µM (active).

With `NC(=O)CI`, the Potency entry in experiment [1], in experiment [2], in experiment [3], in experiment [4], in [5] and in experiment [6] was “inactive” each time. Moreover, the Potency result in experiment [7], in experiment [8], in experiment [9], in [12], in experiment [13] and in [14] was “inactive” each time. For the same molecule, the Potency result in experiment [16], in [19] and in experiment [18] was “inactive” in each case.

On to `C[C@@H]1CC[C@@]2(OC1)O[C@H]1[C@@H](O)[C@H]3[C@@H]4CC[C@H]5C[C@@H](O[C@@H]6O[C@H](CO)[C@H](O[C@@H]7O[C@H](CO)[C@@H](O)[C@H](O[C@@H]8OC[C@@H](O)[C@H](O)[C@H]8O)[C@H]7O[C@@H]7O[C@H](CO)[C@@H](O)[C@H](O[C@@H]8O[C@H](CO)[C@@H](O)[C@H](O)[C@H]8O)[C@H]7O)[C@H](O)[C@H]6O)[C@H](O)C[C@]5(C)[C@H]4CC[C@]3(C)[C@H]1[C@@H]2C`, for which the Potency in [1] is 8.17 µM (active); in [2] it was 0.735 µM (active); in experiment [3], 23.2 µM (active); in experiment [4], 41.3 µM (active); in [7], 13.7 µM (active); in experiment [8], 13.7 µM (active). Further, the Potency in experiment [9] is 13.7 µM (active); in experiment [18] it was 2.3 µM (active). Besides, the Potency result in [5], in [6] and in [16] was “inactive” each time.

For the molecule `CC1CCCCC1NC(=O)Nc1ccccc1` (centres undefined), the Potency result in [1], in experiment [2], in experiment [3], in [4], in experiment [5] and in experiment [6] was “inactive” in each case. Besides, the Potency result in experiment [7], in experiment [11], in experiment [12], in [13], in experiment [15] and in experiment [16] was “inactive” in each case. The Potency result in experiment [19], in experiment [17] and in experiment [18] was “inactive” throughout.

For `O=[N+]([O-])C(Br)Br`, the Potency result in experiment [1], in experiment [2], in [3], in [4], in [5] and in [6] was “inactive” in each case. For the same molecule, the Potency result in experiment [7], in experiment [8], in experiment [9], in experiment [10], in experiment [13] and in experiment [14] was “inactive” in each case. Moreover, the Potency result in experiment [15], in experiment [16], in [19] and in experiment [18] was “inactive” each time. Also, the Potency in experiment [12] is 55 µM (active).

Take `Cc1cc(=O)[nH]o1`: the Potency entry in [1], in experiment [2], in experiment [3], in experiment [4], in [5] and in [6] was “inactive” in each case. In addition, the Potency result in experiment [7], in experiment [8], in experiment [9], in [11], in [12] and in experiment [13] was “inactive” in each case. Also, the Potency entry in experiment [14], in experiment [15], in [16], in [17] and in experiment [18] was “inactive” in each case.

In the case of `BrCC(Br)(Br)Br`, the Potency entry in [1], in experiment [2], in experiment [3], in experiment [4], in experiment [5] and in [6] was “inactive” in each case. Also, the Potency entry in [7], in experiment [8], in experiment [9], in experiment [10], in [12] and in experiment [13] was “inactive” each time. For the same molecule, the Potency entry in experiment [14], in experiment [15], in experiment [16], in experiment [19], in experiment [17] and in [18] was “inactive” each time.
